Hits are enriched below; roughly 13% of the tested compounds scored in any of these assays.
Shiga toxin inh = blocks Shiga toxin action in Vero cells. Vero cells, Shiga toxin protein synthesis inhibition reporter. inhibition, % at 38.7 µM. 290,000 tested, 9.2% active; in the data active means inhibition mostly above about 28%, no sharp cut-off; inactive means mostly below about 43%; further: 0% is about no effect
FMDV antiviral = foot and mouth disease virus antiviral activity | FMDV antiviral cell-based qHTS | 410,000 tested, 1.2% active | Potency, µM (titrated, usually from 57.9 µM), for the others: at the highest dose activity change, negative = inhibition, usual class: inhibitors | AID 1159524; calls by dose curve; tested in HEK293T cells; further: read-out not given here; potency means the concentration at half of the fitted maximal effect; on the % scale 0 is the no-effect control and ±100 the full control effect; nearly all actives have a fitted effect of over 45% in size
Cycloheximide cs = counter-screen for Shiga toxin inhibitors: cycloheximide protein synthesis inhibition. cell reporter, cycloheximide protein synthesis inhibition counterscreen. max response, %. 300,000 tested, 12% active. AID 2314; in the data active means max response mostly above about 13%, no sharp cut-off; inactive means mostly below about 14%; further: read at 38.3 µM for the half of the compounds with a filed dose; 0% is about no effect
MARV entry inh = Marburg virus entry inhibition; Marburg virus pseudotyped entry inhibition, cell reporter; Potency, µM (titrated, usually from 37.8 µM), without a hit: at the highest dose activity change, negative = inhibition, usual class: inhibitors; 300,000 tested, 1.8% active; AID 540276; calls by dose curve; tested in HEK293 cells; further: potency means the concentration at half of the fitted maximal effect; on the % scale 0 is the no-effect control and ±100 the full control effect
LASV entry inh = inhibitors of Lassa virus binding or cell entry; 300,000 tested, 1.2% active; Lassa virus pseudotype entry inhibition, cell reporter; AID 540256; Potency, µM (titrated, usually from 37.9 µM), for the others: at the highest dose activity change, negative = inhibition, most hits filed as inhibitors; calls by dose curve; tested in HEK293 cells; further: potency means the concentration at half of the fitted maximal effect; on the % scale 0 is the no-effect control and ±100 the full control effect; nearly all actives have a fitted effect of over 50% in size
HCV inh = HCV inhibition. AID 651820. Huh7.5.1 HCVcc-Cre infection, luciferase reporter, 44 h. Potency, µM (highest dose often 41.8 µM), for the others: at the highest dose activity change, negative = inhibition, hits mostly inhibitors. 340,000 tested, 3.4% active; active means well fitted inhibition curve with a large enough effect; inconclusive means small, poorly fitted or top-dose-only effect, or another doubt; inactive means no such curve, though single readings can be large or run the other way; further: potency means the concentration at half of the fitted maximal effect; on the % scale 0 is the no-effect control and ±100 the full control effect
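1,000 cells/well; 4 h culture; + compound; + HCVcc-Cre (~0.5 moi); 44 h; luciferase substrate, RT 15 min; read 15 sec.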
Numbers without * were called inactive; ? = inconclusive; . = no result given; [ ] = dose if it differs, or a comment.

SMILES	Shiga toxin inh	FMDV antiviral	Cycloheximide cs	MARV entry inh	LASV entry inh	HCV inh
Cc1nc(Cl)c(C#N)cc1-c1ccccc1	-11.0	-8.0%	9.7	-11.3%	-6.3%	-2.6%
CC1CCN(C(=O)c2cc(-c3ccccc3O)on2)CC1	85.4*	23.2%	39.0*	.	.	11.5%
O=C(Nc1nc2ccccc2n1CCN1CCCCC1)c1ccc(Cl)cc1	35.5	.	9.6	2.6%	.	.
Cc1ccc(Sc2c(C=O)c3ccccc3n2C)cc1	-7.3	?	7.7	?	?	11.2µM*
O=C(COC(=O)CCC1CCCC1)Nc1ccc(Cl)cn1	-1.2	9.9%	4.9	-6.9%	-7.0%	3.8%
COC(=O)CSc1nnc(-c2ccccc2OC)o1	-6.0	8.4%	9.2	-0.2%	-2.3%	14.4%
O=C1CC(N2CCOCC2)=NN1c1ccc([N+](=O)[O-])cc1	29.4	12.6%	18.0*	16.9%	?	-24.9%
COc1cc(OC)cc(C(=O)N2CCC(N3CCN(c4ccccc4OC)CC3)CC2)c1	-6.4	-16.4%	-2.5	-42.4%	?	14.9%
Cc1ccc2cc(CN(CCN3CCCC3)C(=O)Nc3ccccc3)c(=O)[nH]c2c1C	-2.7	-7.7%	-2.7	?	-21.6%	-24.5%
COc1ccc(-n2cc(-c3ccccc3)[nH]c2=S)c(OC)c1	-17.5	?	-3.7	.	.	?
CC(NC(=O)/C(C#N)=C/c1ccco1)c1ccccc1 (configuration not stated)	-2.2	-5.8%	6.7	-19.8%[46.1 µM]	20.6%	16.6%
C=Cn1c(C(=O)O)ccc1-c1ccc(CC)cc1	34.7	4.7%	41.6*	.	.	17.7%
Cc1onc(-c2ccccc2Cl)c1C(=O)Nc1cccc2cccnc12	-11.6	?	-0.8	?	?	7.08µM*
c1ccc(Cc2ccc(OCCn3cncn3)cc2)cc1	-4.9	-17.7%	-1.9	-1.9%	1.4%	-11.5%
COc1ccc(C2=NN(C(=S)Nc3ccccc3)C(c3ccccc3)C2)cc1 (configuration not stated)	0.7	5.9%	-2.4	17.6%	-7.9%	1.2%
Cc1ccnc2c1NC(=O)c1cccnc1N2C1CC1	-2.8	-21.9%	-1.3	.	.	10.7%
CSc1ccc(NC(=O)c2cccnc2)cc1C#N	50.7*	18.1%	13.3	-7.3%	-25.5%	-18.7%
O=C(NCc1ccco1)c1ccc2nc3sc4c(c3c(=O)n2c1)CCCC4	98.9*	.	60.0*	-3.4%	.	?
COc1cccc(S(=O)(=O)Nc2ccc3c(c2)OCCO3)c1	51.7*	-21.6%	36.7*	-12.2%	-6.1%	-9.8%
O=C(CSc1nncs1)NC(=O)Nc1ccc2c(c1)OCCO2	59.2*	56.0%	45.3*	.	.	4.2%
O=C(c1sc2cc([N+](=O)[O-])ccc2c1Cl)N1CCCCC1	0.0	-23.7%	19.6	?	24.4%	-26.7%
CCc1cc(=O)oc2cc(C)cc(OCC(=O)NCCc3c[nH]c4ccccc34)c12	-5.4	?	-4.2	.	.	2.24µM*
COc1cccc(O[C@H]2C=C[C@@H](c3ccccc3)O[C@H]2CO)c1	.	.	.	4.1%[14.2 µM]	.	.
COCCn1c(C)cc(C(=O)COC(=O)c2cccc(O)c2)c1C	-6.7	11.2µM*	-2.6	.	.	-16.9%
COc1cc(C2N(c3ccccc3)CCN2c2ccccc2)ccc1OC(C)=O	55.9	-11.9%	47.1*	12.5%[46.1 µM]	13.8%	-10.6%
SMILES	Shiga toxin inh	FMDV antiviral	Cycloheximide cs	MARV entry inh	LASV entry inh	HCV inh
COC(=O)c1ccc(COc2ccc(-c3nn[nH]n3)cc2)cc1	-8.9	12.6%	-2.5	15.1%	-19.1%	7.2%
CC1=C(C(=O)Nc2ccc(C)cc2)C(c2ccccc2Cl)n2nnnc2N1 (configuration not stated)	.	-17.9%	.	.	?	.
COc1ccc(NC(=O)CCn2cnc3onc(-c4ccc(F)cc4)c3c2=O)cc1OC	.	10µM*	.	.	-0.4%[46.1 µM]	.
COc1ccc(CCNC(=O)C2CCC(=O)N2S(=O)(=O)c2ccc(C)cc2)cc1 (configuration not stated)	-7.0	8.0%	-2.4	.	.	-3.2%
O=C(c1cc(-c2ccco2)on1)N1CCN(c2ccccc2)CC1	17.4	-12.6%	4.7	.	.	?
COC(=O)c1ccccc1N/C=C/C(=O)c1ccc(Br)cc1	26.8*	19.0%	42.9*	9.5%	3.7%	0.2%
Cc1ccc(S(=O)(=O)N2CCN(C)CC2)cc1[N+](=O)[O-]	-7.8	-2.7%	-0.9	1.5%	24.1%	10.2%
Cc1c(C(c2cc(O)ccc2Cl)c2c(C)n(C)n(-c3ccccc3)c2=O)c(=O)n(-c2ccccc2)n1C	.	-10.2%	.	-4.4%[46.1 µM]	19.8%[46.1 µM]	?
